Laboratory results taken from PubChem BioAssay AID2328 (The Scripps Research Institute Molecular Screening Center, 2010).
The list shows a part of the results. A number with no mark means an inactive call.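 Rule for the calls: active = mean inhibition over triplicates above a set limit taken from the primary EBNA-1 screen (cut at about 37% in these data); inactive = the rest.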

Molecular target: Lytic switch protein BZLF1 (Epstein-Barr virus (strain B95-8)) (UniProt P03206)
Assay: blockers of Zta binding to ZRE DNA – biochemical, fluorescence polarization, triplicate, counter-screen for EBNA-1 inhibitor project (AID 2328);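 note: purified full length Zta protein with Cy5 labeled ZRE DNA probe; 0% = Zta with DMSO and 100% = wells lacking Zta protein; inhibitors lower polarization by freeing the labeled DNA probe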
Conditions: Cy5 fluorescence polarization, at 11.1 µM, stronger effect = higher value

Lytic switch protein BZLF1 (Epstein-Barr virus (strain B95-8)), sequence (P03206 whole entry, looked up): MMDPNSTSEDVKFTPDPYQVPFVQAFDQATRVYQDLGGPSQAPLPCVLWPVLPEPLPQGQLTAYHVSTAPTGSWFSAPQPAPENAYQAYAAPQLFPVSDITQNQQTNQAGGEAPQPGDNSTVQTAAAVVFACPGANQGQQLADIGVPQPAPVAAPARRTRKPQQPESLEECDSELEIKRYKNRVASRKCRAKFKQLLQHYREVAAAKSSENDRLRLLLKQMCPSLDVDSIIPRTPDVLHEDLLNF

| Structure (SMILES) | inhibition |
| --- | --- |
| CCOc1cccc(NC(=O)Cn2nc(-c3ccc4c(c3)OCCO4)ccc2=O)c1 | -0.94% |
| COc1ccc(NC(=O)NCc2ccc3c(c2)OCO3)c(OC)c1 | -15.6% |
| Cc1ccc(-c2nn(-c3ccccc3)cc2/C=C2\SC(=S)N(CCCCCC(=O)O)C2=O)o1 | 5.22% |
| Cc1cccc(N(CC(=O)Nc2ccc(-c3nc4ccc(C)cc4s3)cc2)S(C)(=O)=O)c1 | 13.4% |
| CCc1nccn1S(=O)(=O)c1cccc([N+](=O)[O-])c1 | 0.63% |
| COC(=O)C1=CN(Cc2ccc(OC)cc2)C=C(C(=O)OC)C1c1ccc(O)c(OC)c1 | -0.26% |
| CCOc1ccc(C(=O)NC(=S)Nc2ccc(NC(=O)C(C)C)cc2)cc1[N+](=O)[O-] | -3.36% |
| O=C(CCCn1c(SCC(=O)c2ccc(F)cc2)nc2ccccc2c1=O)NCc1ccco1 | 10.2% |
| O=C(Nc1ccc2ccccc2c1)Nc1ccc2snnc2c1 | 1.17% |
| C/C(=N\N=C(N)N)c1ccc(Cl)cc1 | 1.14% |
| CCOC(=O)c1ccc(NC(=O)C2CC(=O)Nc3nc4ccccc4n32)cc1 (configuration not stated) | -17.7% |
| CCOc1ccc(OCC)c(NC(=O)C(NS(=O)(=O)c2ccc3c(c2)oc(=O)n3C)C(C)C)c1 (configuration not stated) | 22.3% |
| CC(=O)Nc1ccc(S(=O)(=O)NCC(=O)OCc2cc(=O)oc3ccc4ccccc4c23)cc1 | 7.35% |
| N#Cc1nc(N)nc(N(c2ccccc2)c2ccccc2)n1 | -3.66% |
| CCOc1ccc(NC(=O)c2ccc(NC(=O)COC(=O)c3ccc(NC(=O)CC#N)cc3)cc2)cc1 | 6.56% |
| COc1ccc(C)cc1NC(=O)NCc1ccccn1 | -2.35% |
| COC(=O)CSc1nc(C)c2ccc(OC)cc2n1 | -0.69% |
| CCOc1[nH]n(-c2ccc(Cl)cc2)c(=O)c1C=Nc1ccc(O)cc1 | 6.97% |
| CC(=O)c1c(C)[nH]c(C(=O)OCC(=O)Nc2sc3c(c2C#N)CCCC3)c1C | 5.6% |
| Cc1ccc(C(=O)NNC(=O)c2cc3cc4ccccc4nc3s2)cc1 | 7.01% |
| Nc1ccc(S(=O)(=O)Nc2nccc(/C=C/c3ccc(Br)s3)n2)cc1 | -3.48% |
| COc1ccc(C(=O)Nc2cccc(NC(=O)c3ccc(OC)cc3OC)n2)c(OC)c1 | 7.79% |
